Here are results for 26 compounds from PubChem BioAssay (NCATS).

Assay [1] has as its target Aldehyde dehydrogenase, mitochondrial (Homo sapiens) (UniProt P05091). The experiment in a line: qHTS for Inhibitors of the Aldehyde Dehydrogenase Family (ALDH2) Confirmatory screens (AID 2061303; active = well fitted inhibition curve with a large enough effect; title and protocol of this record describe different tests; also: nearly all actives have a fitted effect of over 45% in size).
Assay [2] has the same target. The experiment in a line: qHTS for Inhibitors of the Aldehyde Dehydrogenase Family (ALDH2) Primary screen (AID 2061308). Also: nearly all actives have a fitted effect of over 55% in size.
Assay [3] addresses Retinaldehyde dehydrogenase 3 (Homo sapiens) (UniProt P47895). The experiment in a line: qHTS for Inhibitors of the Aldehyde Dehydrogenase Family (ALDH1A3) Confirmatory screens (AID 2061311). Also: nearly all actives have a fitted effect of over 60% in size. In general terms: Quantitative high-throughput screening tests each substance at several concentrations.
In assay [4] the target is Retinal dehydrogenase 2 (Homo sapiens) (UniProt O94788). The experiment in a line: qHTS for Inhibitors of the Aldehyde Dehydrogenase Family (ALDH1A2) Confirmation screens (AID 2061314). Also: nearly all actives have a fitted effect of over 65% in size.
For assay [5], the target named is Retinaldehyde dehydrogenase 3 (Homo sapiens) (UniProt P47895). The experiment in a line: qHTS for Inhibitors of the Aldehyde Dehydrogenase Family (ALDH1A3) Primary screen (AID 2061315).
Assay [6] concerns the target Aldehyde dehydrogenase 1A1 (Homo sapiens) (UniProt P00352). Nature of the assay: qHTS for Inhibitors of the Aldehyde Dehydrogenase Family (ALDH1A1) Confirmatory screens (AID 2061316). Also: nearly all actives have a fitted effect of over 65% in size.
Assay [7] is described as follows: BET inhibitor-based combinations targeting novel dependencies in MECOM-rearranged (r) AML: MV-4-11 cell line (AID 2202233). Also: nearly all actives have a fitted effect of over 45% in size. The method in brief:
(§1)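 Luminescent ATP readout (CellTiter-Glo, 15 min at room temperature) after 48 hr drug exposure gave viability. Dose-response curves, normalized to DMSO and empty-well controls, were summarized as area under the curve and its mean-centred Z-score.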

A short description of assay [8]: BET inhibitor-based combinations targeting novel dependencies in MECOM-rearranged (r) AML: HNT-34 cell line (AID 2202234). Also: nearly all actives have a fitted effect of over 35% in size. The method in brief: as §1
Assay [9] can be described thus: BET inhibitor-based combinations targeting novel dependencies in MECOM-rearranged (r) AML: UCSD-AML1 cell line (AID 2202235). Also: nearly all actives have a fitted effect of over 40% in size. The method in brief: as §1
A short description of assay [10]: BET inhibitor-based combinations targeting novel dependencies in MECOM-rearranged (r) AML: AML-194 cell line (AID 2202237; also: nearly all actives have a fitted effect of over 40% in size). The method in brief: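 Luminescent ATP readout (CellTiter-Glo) after 48 hr drug exposure gives viability. Curves span 11 concentrations and are normalized to DMSO and empty wells. Activity is reported as area under the curve and its Z-transform within each cell line.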

Records with an inconclusive call do not appear. Active and inactive are the calls of the source. Unless noted, calls follow the shape of the dose curve; as a rule, active = well fitted curve in the direction sought with a large enough effect; inconclusive = small, poorly fitted or top-dose-only effect, or another doubt; inactive = no such curve, though single readings can be large; an effect the other way counts as inactive or inconclusive.
Potency is read from the fitted curve at half-maximal effect.

Turning to `O=C1CC(c2ccccc2)CC2=C1C1(CCCC1)N=C(Nc1nc3ccccc3o1)N2` (stereo not given), the Potency entry in assay [1], in [2], in [3], in [4], in [5] and in [6] was “inactive” throughout.
With `Cc1c(C(=O)N(C)CC2CCCO2)[nH]c2c1C(=O)CC(c1ccco1)C2` (stereo not given), the Potency result in [1] and in assay [2] was “inactive” in each case. Also, the results for the Potency in [3] and in [4] were 15.9 µM (active) and 12.7 µM (active), respectively.
For the compound `O=C(c1ccc(-c2cnc3c(O)cccc3c2)cc1)N1CCNCC1`, the Potency entry in assay [1], in [2], in assay [4] and in [5] was “inactive” in each case.
In the case of `O=C(CN1C(=O)CC(c2ccco2)Sc2ccccc21)Nc1ccccc1F` (stereo not given), the Potency entry in [1], in assay [2], in assay [3], in assay [4] and in [5] was “inactive” throughout. Besides, the Potency in [6] was 2.52 µM (active).
In the case of `Cc1c(Cl)cccc1NS(=O)(=O)c1cc2c(cc1F)NC(=O)CC2`, the Potency entry in [1], in assay [2], in [3], in assay [5] and in assay [6] was “inactive” each time.
For the compound `O=[S+]([O-])(NCC#CCSc1nnc(-c2cccc3ccccc23)o1)c1ccc(F)cc1`, the Potency entry in assay [1], in [2], in assay [4] and in assay [5] was “inactive” throughout.
In the case of `S=C(Nc1ccccn1)c1ccccn1`, the Potency in assay [1] is 28.3 µM (active); in assay [2], 11.2 µM (active); in [3], 6.34 µM (active); in assay [6], 5.65 µM (active).
As for `CC(=O)NC(C)c1cc(Cl)c2cccnc2c1O` (stereo not given), the Potency entry in assay [1], in assay [2] and in assay [5] was “inactive” in each case. The Potency in [4] was 28.3 µM (active).
With `COc1ccc([N+](=O)[O-])c(S(=O)(=O)c2ccccc2)n1`, the Potency in assay [1] is 17.8 µM (active); in assay [2] it was 4.47 µM (active); in assay [3], 5.65 µM (active); in [4] it was 15.8 µM (active); in assay [6] it was 2.01 µM (active).
In the case of `Cc1cc(C)nc(NC(=S)N2CCN(c3cncc4ccccc34)CC2)c1`, the Potency result in assay [1], in [2] and in assay [5] was “inactive” throughout. The Potency in [3] was 22.5 µM (active); in [6], 5.65 µM (active).
In the case of `C=C[C@H]1[C@H](O[C@@H]2O[C@H](CO)[C@@H](O)[C@H](O)[C@H]2O)OC=C(C(=O)OC)[C@H]1CCOC(=O)c1cc(O)c(O)c(O)c1`, the Potency result in [1], in [2], in assay [4] and in [6] was “inactive” in each case. Besides, the Potency in assay [3] is 6.18 µM (active).
Take `c1cn2cc(-c3ccc4cn[nH]c4c3)nc(Nc3ccc(N4CCOCC4)cc3)c2n1`: the Potency entry in assay [1], in [2], in assay [3], in assay [5] and in [6] was “inactive” in each case. The Potency in assay [7] is 1.66 µM (active); in assay [8], 4.17 µM (active); in assay [9], 10.5 µM (active); in [10], 1.32 µM (active).
As to `CC(=O)c1ccc(N2CCN(S(=O)(=O)c3ccc4c(c3)n(C)c(=O)n4C)CC2)cc1`, the Potency in assay [1] was 0.316 µM (active); in assay [3] it was 2.01 µM (active). In addition, the Potency result in assay [2] and in [6] was “inactive” each time.
As for `NC(=O)C1CCN(c2nc(-c3ccc4occc(=O)c4c3)cs2)CC1`, the Potency entry in [1], in assay [2], in [4] and in assay [5] was “inactive” throughout.
With `O=S1(=O)CCN(Cc2cc(NCC3CCOCC3)c3[nH]c(-c4ccccc4)cc3c2)CC1`, the Potency result in assay [1], in assay [2] and in assay [6] was “inactive” in each case. Further, the Potency in assay [3] is 11.3 µM (active).
Consider `O=C(Nc1ncc([N+](=O)[O-])s1)c1ccccc1O`, for which the Potency is 28.2 µM (active) in assay [1], 0.449 µM (active) in [3] and 2 µM (active) in [5]. Further, the Potency entry in [2] is “inactive”.
Turning to `COc1cccc(-c2no[n+]([O-])c2C#N)c1`, the Potency entry in assay [1], in assay [2], in assay [3], in assay [5] and in assay [6] was “inactive” throughout. For the same compound, in [4], the Potency was 10.1 µM (active).
As for `Cc1ccc(-c2no[n+]([O-])c2C#N)cc1`, the Potency result in assay [1], in [2], in assay [3] and in [5] was “inactive” in each case.
Take `Nc1ncc(-c2cccc(-c3nn4c(=O)cc(N5CCNCC5)nc4s3)c2)cn1`: the Potency is 14.2 µM (active) in assay [1] and 11.3 µM (active) in assay [4]. Further, the Potency entry in assay [2] and in assay [5] was “inactive” in each case.
With `CN(C)c1cccc(-c2csc(N3CCC(C(N)=O)CC3)n2)c1`, the Potency in [1] was 12.7 µM (active); in assay [3], 12.7 µM (active); in assay [6] it was 11.3 µM (active). Besides, the Potency result in assay [2] and in assay [5] was “inactive” in each case.
With `Cc1noc(C)c1-c1ccc2ncnc(NCc3ccc(F)cc3)c2c1`, the values for the Potency in assay [1], in assay [3] and in [6] were 12.6 µM (active), 12.6 µM (active) and 20.1 µM (active), respectively. In addition, the Potency entry in assay [2] and in assay [5] was “inactive” each time.
On to `Cc1ccc(S(=O)(=O)c2ccc([N+](=O)[O-])cn2)cc1`, for which the Potency is 2 µM (active) in assay [1]; 2 µM (active) in [2]; 4.47 µM (active) in assay [3]; 1.13 µM (active) in assay [4]; 0.634 µM (active) in assay [6].
As to `CCOC(=O)c1c(-c2ccccc2)no[n+]1[O-]`, the Potency result in [1], in assay [2], in assay [3] and in assay [5] was “inactive” each time.
Regarding `COc1ccc(-c2csc(NC(=O)c3ccncc3NS(=O)(=O)c3ccc(C)cc3)n2)cc1`, the Potency entry in assay [1], in assay [2], in [3] and in assay [5] was “inactive” in each case. Besides, the Potency in assay [6] is 22.5 µM (active).
For the compound `O=C(O)CN1C(=O)N/C(=C\c2cccn2-c2ccc(P(=O)(O)O)cc2)C1=O`, the Potency entry in assay [1], in [2], in [3] and in assay [5] was “inactive” throughout. In assay [6], the Potency was 7.98 µM (active).
As for `CC(C)(C)Nc1nc(C#N)nc(Nc2ccccc2)n1`, the Potency result in assay [1], in assay [2], in [3], in assay [5] and in assay [6] was “inactive” in each case.
